One experiment relates to DIO1 (gene 1733). The experiment in a line: CCTE_GLTED_hDIO1: CCTE's human Deiodinase 1 (DIO1) Inhibition Assay, Great Lakes Toxicology and Ecology Division (GLTED) Lab (AID 2283987).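 Note: isolated human DIO1 enzyme in a cell-free setup rather than cells; enzyme activity read as free iodide liberated from substrate via Sandell-Kolthoff colorimetry.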 An outline of the steps:
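Cell-free hDIO1 assay, triplicate plates. Absorbance of the Sandell-Kolthoff reaction reports enzyme-liberated iodide; iodinated chemicals or nitrite, iron and thiocyanate may interfere.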

Experiment [1] in a line: TOX21_TR_RXR_BLA_Antagonist_Followup_viability: Viability Assessment in the Tox21 Thyroid Hormone Receptor beta Retinoid X Receptor alpha (RXRa) Antagonism Beta-lactamase (BLA) Follow-Up Assay (AID 2283979). An excerpt: (§1) GeneBLAzer RXRa-UAS-bla HEK293T assay (RXRa-bla) (ThermoFisherScientific Catalog No. K1697) was run in qHTS 1536 well format as a secondary assay for specificity of response in the TOX21_TR_GH3_LUC_Agonist assay.TOX21_TR_RXR_BLA_Antagonist_Followup_viability is a component of the TOX21_TR_RXR_BLA_Antagonist_Followup assay. This component measures cell viability using the CellTiter-Glo Luciferase-coupled ATP quantitation.The assay component endpoint TOX21_TR_RXR_BLA_Antagonist_Followup_viability was analyzed with bidirectional fitting relation to DMSO as the negative control and baseline of activity. Using a type of viability reporter, loss-of-signal activity can be used to understand changes in viability. To generalize the intended target to other relatable targets, this assay endpoint is annotated to cell cycle, where the subfamily is cytotoxicity.
(§2) Cell Media Required: Growth (90% DMEM/F-12, 10% Fetal Bovine Calf Serum, 100U/ml Penicillin, 100 ug/ml Streptomycin), Assay (10ng/mL sodium selenite, 10 ug/mL humanapo-transferrin, 10 uM ethanolamine, 10 ug/mL insulin, 500 ug/mL bovine serum albumin (BSA))Assay Protocol: RXRa-bla cells were seeded at 2,500/well in 6 uL of the assay medium containing phenol red-free DMEM with 2% charcoal-stripped FBS in 1,536-well black-wall/clear-bottom plates (Greiner Bio-One North America) usinga Multidrop Combi dispenser. After5-h incubation at 37C/5% CO2 for cell attachment, 23 nL of follow-up compounds dissolved in DMSO, 11 concentrations in triplicate, and the positive control (9-cis retinoic acid) were transferred to the assay plates using a Pintool station. The assay plates were incubated at 37C/5% CO2 for 16h. One microliter of LiveBLAzer FRET-B/GCCF4-AM substrate (Life Technologies) was added to each well using an FRD. After 2-h incubation at room temperature, the fluorescence intensity was measured using an Envision plate reader (Perkin Elmer). Data were expressed as the ratio of 460:530 nm.

A short description of experiment [2]: CCTE_Shafer_MEA_acute_firing_rate_mean: CCTE's Neural Acute Assay for Mean Firing Rate, Shafer Lab (AID 2284009; active = hit-call score of the fitted dose curve at least 0.9, where 1 is the maximum; inactive = score below 0.9;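 note: analyzed for loss of signal so actives lower firing rate relative to DMSO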). An outline of the steps: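 Primary rat cortical neurons on 16-electrode MEA wells were exposed on DIV 13 or 15 to compound (0.03-40 uM). Spike counts per recording time, averaged over electrodes, were compared between 40-min baseline and 40-min post-exposure recordings as percent change.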

Experiment [3] in a line: TOX21_TR_RXR_BLA_Agonist_Followup_viability: Viability Assessment in the Tox21 Thyroid Hormone Receptor beta Retinoid X Receptor alpha (RXRa) Agonism Beta-lactamase (BLA) Follow-Up Assay (AID 2283970).
Description: as §1, with “assay.TOX21_TR_RXR_BLA_Agonist_Followup_viability” for “assay.TOX21_TR_RXR_BLA_Antagonist_Followup_viability”, “TOX21_TR_RXR_BLA_Agonist_Followup” for “TOX21_TR_RXR_BLA_Antagonist_Followup”, “TOX21_TR_RXR_BLA_Agonist_Followup_viability” for “TOX21_TR_RXR_BLA_Antagonist_Followup_viability”
as §2, with “After5-h incubation at 37C/5% CO2 for cell attachment, 23 nL of follow-up compounds dissolved in DMSO, 11 concentrations in triplicate, and the positive control (9-cis retinoic acid) were transferred to the assay plates using a Pintool station.” left out

Experiment [4] can be described thus: CCTE_Harrill_HTTr_Viability_MCF7: CCTE's 6-hour Cell Viability Assessment for the High-Throughput Transcriptomics (HTTr) Platform, in MCF-7 cells cultured in DMEM + 10% fetal bovine serum, Harrill Lab (AID 2284010; active = hit-call score of the fitted dose curve at least 0.9, where 1 is the maximum; inactive = score below 0.9). In short, it runs like this: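 Read-out is propidium iodide gain of signal by high-content imaging, reflecting membrane integrity loss. Measurements are taken 6 h after dosing, eight concentrations per chemical, with DMSO serving as baseline for bidirectional curve fitting.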

The target of experiment [5] is Nucleoli Translocation, AR (gene 367) (UniProt P10275). Description: UPITT_HCI_U2OS_AR_TIF2_Nucleoli_Antagonist: University of Pittsburgh U2OS Androgen Receptor-Transcriptional Intermediary Factor 2 (AR-TIF2) Antagonism High Content Imaging Assay for Nucleoli Translocation (AID 2283997). An outline of the steps:
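Antagonism is read as loss of nucleolar AR-RFP signal relative to DHT, imaged in U2OS cells also carrying GFP-TIF2. Compounds screened at 20 uM final, 0.2% DMSO; primary actives retested in triplicate.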

Experiment [6] concerns the target Ratio of Nucleoli Translocation and Cytoplasm, AR (gene 367) (UniProt P10275). The experiment in a line: UPITT_HCI_U2OS_AR_TIF2_Nucleoli_Cytoplasm_Ratio_Antagonist: University of Pittsburgh U2OS Androgen Receptor-Transcriptional Intermediary Factor 2 (AR-TIF2) Antagonism High Content Imaging Assay for Ratio of Nucleoli Translocation and Cytoplasm (AID 2283999).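 Note: antagonists lower the DHT-driven ratio of nucleolar to cytoplasmic red signal.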 In short, it runs like this: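 Compounds were added to U2OS cells carrying red-fluorescent AR and green-fluorescent TIF2, first at 20 uM, with hits confirmed in triplicate and titrated from 0.195 to 50 uM. Nucleolar versus cytoplasmic AR-RFP fluorescence was then quantified by imaging, with analysis relative to DHT.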

For experiment [7], the target named is Retinoic acid receptor RXR-alpha (Homo sapiens) (UniProt P19793). Description: TOX21_TR_RXR_BLA_Antagonist_Followup_ratio: Tox21 Thyroid Hormone Receptor beta Retinoid X Receptor alpha (RXRa) Antagonism Beta-lactamase (BLA) Follow-Up Assay, Ratio (AID 2283972). In short, it runs like this: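 Antagonist mode used GAL4 UAS-driven beta-lactamase in HEK293T cells expressing RXRa, treated for 16 h with compound concentration series. Activity was taken from the blue/green (460:530 nm) ratio of cleaved to uncleaved substrate.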

Experiment [8] addresses Nucleoli Translocation, AR (gene 367) (UniProt P10275). Description: UPITT_HCI_U2OS_AR_TIF2_Nucleoli_Agonist: University of Pittsburgh U2OS Androgen Receptor-Transcriptional Intermediary Factor 2 (AR-TIF2) Agonism High Content Imaging Assay for Nucleoli Translocation (AID 2283998). An outline of the steps:
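Red-tagged human androgen receptor co-expressed with GFP-tagged TIF2 serves as the binding reporter. Primary testing used 20 uM final (0.2% DMSO); follow-up dose response covered 0.195 to 50 uM final (0.5% DMSO).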

For experiment [9], the target named is Ratio of Nucleoli Translocation and Cytoplasm, AR (gene 367) (UniProt P10275). The experiment in a line: UPITT_HCI_U2OS_AR_TIF2_Nucleoli_Cytoplasm_Ratio_Agonist: University of Pittsburgh U2OS Androgen Receptor-Transcriptional Intermediary Factor 2 (AR-TIF2) Agonism High Content Imaging Assay for Ratio of Nucleoli Translocation and Cytoplasm (AID 2284000).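 Note: hits raise the red nucleolar to cytoplasm ratio above vehicle.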 An outline of the steps: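 Compounds tested at 20 uM final in primary screen (0.2% DMSO) and 0.195-50 uM final in dose-response (0.5% DMSO). Imaging of human U2OS cells bearing RFP-AR and GFP-TIF2; endpoint is nucleoli/cytoplasm red signal ratio, positive direction relative to DMSO.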

The structures appear in SMILES notation. Inconclusive results are not listed. Calls of active or inactive are those of the source. Rule for the calls, unless noted: active = hit-call score of the fitted dose curve at least 0.9, where 1 is the maximum; inconclusive = response in the unintended direction; inactive = score below 0.9.

Ratio of Nucleoli Translocation and Cytoplasm, AR (gene 367), sequence (P10275 whole entry, looked up): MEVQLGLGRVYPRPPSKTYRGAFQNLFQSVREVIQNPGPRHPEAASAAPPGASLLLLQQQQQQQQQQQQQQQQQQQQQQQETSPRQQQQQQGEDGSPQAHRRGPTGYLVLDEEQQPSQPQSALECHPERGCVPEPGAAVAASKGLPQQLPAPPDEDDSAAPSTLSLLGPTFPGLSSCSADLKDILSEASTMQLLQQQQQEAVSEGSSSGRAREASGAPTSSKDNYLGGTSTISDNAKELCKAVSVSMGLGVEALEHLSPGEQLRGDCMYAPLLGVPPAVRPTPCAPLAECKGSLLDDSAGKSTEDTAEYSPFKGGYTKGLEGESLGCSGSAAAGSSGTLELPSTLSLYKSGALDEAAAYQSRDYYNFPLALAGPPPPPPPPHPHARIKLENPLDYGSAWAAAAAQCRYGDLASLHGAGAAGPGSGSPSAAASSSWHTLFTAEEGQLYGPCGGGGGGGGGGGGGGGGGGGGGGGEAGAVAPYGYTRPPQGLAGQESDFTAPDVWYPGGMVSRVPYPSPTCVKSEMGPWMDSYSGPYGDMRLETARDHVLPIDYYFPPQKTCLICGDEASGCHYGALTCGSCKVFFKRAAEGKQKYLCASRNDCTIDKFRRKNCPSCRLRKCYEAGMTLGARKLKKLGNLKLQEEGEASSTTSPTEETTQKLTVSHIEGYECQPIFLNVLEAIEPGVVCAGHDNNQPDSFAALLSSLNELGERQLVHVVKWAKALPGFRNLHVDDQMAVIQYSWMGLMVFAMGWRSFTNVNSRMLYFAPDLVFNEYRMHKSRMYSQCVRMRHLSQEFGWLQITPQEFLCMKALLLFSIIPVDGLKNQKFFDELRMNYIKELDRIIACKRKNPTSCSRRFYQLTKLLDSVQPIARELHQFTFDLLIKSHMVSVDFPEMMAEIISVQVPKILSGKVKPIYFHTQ
Nucleoli Translocation, AR (gene 367), sequence (P10275 whole entry, looked up): as above
Retinoic acid receptor RXR-alpha (Homo sapiens), sequence (P19793 whole entry, looked up, the tested form may be a part): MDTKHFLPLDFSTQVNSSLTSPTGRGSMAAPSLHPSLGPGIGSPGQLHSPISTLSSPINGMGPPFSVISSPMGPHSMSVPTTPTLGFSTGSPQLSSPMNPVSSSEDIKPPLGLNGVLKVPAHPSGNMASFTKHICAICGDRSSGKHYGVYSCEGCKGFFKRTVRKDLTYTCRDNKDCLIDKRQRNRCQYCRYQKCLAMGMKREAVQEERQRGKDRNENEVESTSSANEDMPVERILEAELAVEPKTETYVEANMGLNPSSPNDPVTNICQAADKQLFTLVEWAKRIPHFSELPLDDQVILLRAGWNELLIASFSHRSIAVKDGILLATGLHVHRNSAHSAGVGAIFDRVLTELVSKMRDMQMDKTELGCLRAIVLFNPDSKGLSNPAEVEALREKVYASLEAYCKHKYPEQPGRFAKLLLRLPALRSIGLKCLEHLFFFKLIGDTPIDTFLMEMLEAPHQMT

Consider `CCCCCCCC[N+](C)(CCCCCCCC)CCCCCCCC`, for which, in the experiment on DIO1 (gene 1733), the AC50 was 70.8 µM (active).
For `N=c1ccn2c(n1)O[C@H]1[C@H](O)[C@@H](CO)O[C@H]12`, the compound was called inactive in experiment [1].
The same measure, in the same setting: the entry for `COCc1c(C(C)C)nc(C(C)C)c(/C=C/[C@@H](O)C[C@@H](O)CC(=O)O)c1-c1ccc(F)cc1` is “inactive”.
For the compound `C=C[Si](OC(C)=O)(OC(C)=O)OC(C)=O`, the result in experiment [2] was inactive.
Same read-out and setting: the entry for `CCO[Si](C)(OCC)OCC` is “inactive”; for `O=C(c1ccc(O)cc1)c1ccc(O)cc1O` it is “inactive”.
As for `c1cc(N(CC2CO2)CC2CO2)ccc1OCC1CO1` (stereo not given), in [1], the outcome was inactive.
`CCCCC(CC)COCC1CO1` (stereo not given): in experiment [2], the compound was classed as inactive.
As for `CCCCC/C=C\C/C=C\CCCCCCCC(=O)OC`, the AC50 in the experiment on DIO1 (gene 1733) is 21 µM (active).
Regarding `C[Si](C)O[Si](C)(C)O[Si](C)(C)O[Si](C)C`, in [3], the compound was classed as inactive.
With `Nc1ccc(N)c(Cl)c1`, in experiment [2], the outcome was inactive.
Turning to `CC/C=C\C/C=C\C/C=C\CCCCCCCC(=O)O`, the half-maximal activity concentration (AC50) with DIO1 (gene 1733) was 20.6 µM (active). The outcome in experiment [4] was inactive.
On to `CCCCCCC(O)CO` (stereo not given), for which the compound was classed as inactive in experiment [3] and in experiment [4].
On to `CCCc1ccc(OC)cc1`, for which the call in experiment [5] and in experiment [6] was inactive.
`NC(CO)(CO)CO`: the compound was called inactive in experiment [3].
For `Cc1oncc1C(=O)Nc1ccc(C(F)(F)F)cc1`, the result in experiment [7], in [1] and in experiment [4] was inactive.
Turning to `CN1C(=O)N(C)C(O)C1O` (stereo not given), in experiment [2], the compound was classed as inactive.
As for `O=C1CCCN1CCO`, in [2], the outcome was inactive.
As to `Oc1ccc(Cl)cc1Cc1cc(Cl)ccc1O`, the concentration at half-maximal activity (AC50) in [7] is 38.3 µM (active); in [1] it was 5.34 µM (active); with DIO1 (gene 1733), 99.8 µM (active); in experiment [5], 12.1 µM (active); in [8], 1.77 µM (active); in experiment [6], 16.3 µM (active). The outcome in [9] and in [4] was inactive.
On to `CC(C)=CCC[C@H](C)CCO`, for which the compound was called inactive in experiment [5], in experiment [8], in [6] and in [9].
Consider `CCCCCCCC/C=C\CCCCCCCC(=O)O`, for which the concentration at half-maximal activity (AC50) in the experiment on DIO1 (gene 1733) is 74 µM (active). In addition, the result in experiment [4] was inactive.
For the compound `CC(C)(Oc1ccc(C2CC2(Cl)Cl)cc1)C(=O)O` (stereo not given), the result in experiment [5], in experiment [8], in experiment [6], in experiment [9] and in experiment [4] was inactive.
Consider `O=c1cc(-c2ccccc2)oc2ccccc12`, for which the half-maximal activity concentration (AC50) in [5] was 21.9 µM (active); in experiment [6], 10.5 µM (active). Moreover, the compound was classed as inactive in [8] and in experiment [4].
Regarding `O=S(=O)(O)c1ccccc1C=Cc1ccc(-c2ccc(C=Cc3ccccc3S(=O)(=O)O)cc2)cc1`, the half-maximal activity concentration (AC50) in the experiment on DIO1 (gene 1733) was 100 µM (active).
Turning to `COc1ccc(C(Cl)=C(c2ccc(OC)cc2)c2ccc(OC)cc2)cc1`, the outcome in [7], in experiment [1] and in experiment [4] was inactive.
For `CCCCC/C=C\CCC=O`, the result in [5], in experiment [8] and in experiment [9] was inactive.
Regarding `CC(CC=O)CCCC(C)(C)O` (stereo not given), the result in [5], in experiment [8], in experiment [6] and in [9] was inactive.
As for `CO[Si](OC)(OC)c1ccccc1`, the outcome in [2] was inactive.
On to `CCCCCCCCCCCCCOP(=O)(O)O`, for which the half-maximal activity concentration (AC50) with DIO1 (gene 1733) is 91 µM (active).
As for `CC(C)c1ccc2cc(C(C)C)ccc2c1`, the call in [5], in [6] and in experiment [9] was inactive.
In the case of `CC(C)c1ccc2c(C(C)C)cc(C(C)C)c(S(=O)(=O)O)c2c1`, the call in experiment [5] and in experiment [9] was inactive.
For `Cc1ccc(N/N=c2\c(=O)cc/c(=N/Nc3ccc(S(=O)(=O)O)cc3)c2=O)c(C)c1`, in the experiment with DIO1 (gene 1733), the AC50 is 46.6 µM (active).

(Values after PubChem BioAssay (EPA / NIEHS).)
